Measured values reported in PubChem BioAssay AID1016 (Sanford-Burnham Center for Chemical Genomics, 2008).
Hit rate of the full screen: of about 200,000 compounds, about 330 (0.17%) were called active. What follows is part of a selection rich in actives, with near analogues and random picks from the rest. A number with no mark means an inactive call.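 The calls were made as follows: active = activation factor of 2 or more at 20 µM, a signal rise over negative controls twice the positive control's; inactive = the rest.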 Where a SMILES comes first, the peptide text is derived from it. [ ]: non-standard residue; d: D form. ξ: configuration not given here. ξM = CSCCC(N)C(=O)O

Tested on: alkaline phosphatase, intestinal [Bos taurus]
Assay: bovine intestinal alkaline phosphatase activators, primary screen, biochemical, bovine IAP, CDP-star luminescence (AID 1016)
Details: purified bovine IAP, 30 min, at 20 µM, hits give high values, fold of DMSO-control signal, blank-subtracted

Row | Structure (SMILES) | activation factor
1 | O=C(CN1C(=O)/C(=C/c2ccccc2F)Sc2ccccc21)NCc1cccnc1 | 1.1
2 | CN(C)S(=O)(=O)c1cc(NC(=O)CN2C(=O)NC3(CCCc4ccccc43)C2=O)ccc1Cl (stereo not drawn) | 1
3 | Cc1ccc(NC(=O)NC(=O)N(C2CCCCC2)S(=O)(=O)c2ccccc2)cc1 | 1.1
4 | CN(C)c1ccc(/C=N/NC(=O)c2ccc(Cn3cc(Br)cn3)o2)cc1 | 1
5 | Cc1ccccc1NC(=O)c1ccc(COc2ccc3c(C)cc(=O)oc3c2)cc1 | 1
6 | COCCCNC(=O)Cn1cc(/C=C(\C#N)C(=O)N2CCN(c3ccccc3)CC2)c2ccccc21 | 1
7 | Fc1ccccc1Cc1ccc(Cl)nn1 | 0.9
8 | Cc1ccc(C(=O)NC(=S)NCc2cccnc2)cc1 | 1
9 | Cc1sc2nc(COC(=O)C(NC(=O)c3ccc(Cl)cc3Cl)C(C)C)[nH]c(=O)c2c1C (stereo not drawn) | 0.7
10 | O=C(C(=O)N1CCc2ccccc2C1)c1c[nH]c2ccccc12 | 0.9
11 | O=C(NCCC1=CCCCC1)C1CCN(Cc2cnn(-c3ccccc3)c2-n2cccc2)CC1 | 2.5 (active)
12 | O=C(COC(=O)c1cccc(Br)c1)Nc1cccc2c1C(=O)c1ccccc1C2=O | 0.8
13 | Cc1[nH]c2c(C(=O)N3CCCC(CCC(=O)NCc4ccccc4F)C3)cccc2c1C (stereo not drawn) | 1.3
14 | COc1cccc(C(=O)Nc2cc3c(cc2Br)OCCCO3)c1 | 1.1
15 | CCC(=O)N1c2ccccc2NC2=C(C(=O)CCC2)C1c1ccco1 (stereo not drawn) | 1
16 | CC(C)C1Nc2c(C(=O)O)cccc2C(Nc2ccccc2C(=O)O)C1(C)C (stereo not drawn) | 1.1
17 | C=C(C)c1cccc(C(C)(C)NC(=O)NCCN(CC)CC)c1 | 1.2
18 | CC(C)OC(=O)CN1CCN(c2ccc(Cl)cc2)CC1 | 1.1
19 | CC(C)Nc1nnc(SCC(=O)/C=C2\N(C)c3ccccc3C2(C)C)s1 | 1.1
20 | O=C(Oc1ccc2c(c1)CCC2)N1CCOCC1 | 2.4 (active)
21 | C/C(Cc1ccccc1)=N\NC(=O)CNC(=O)c1cccc(Br)c1 | 0.9
22 | Cc1ccnc(NC(=O)Cn2ccc([N+](=O)[O-])n2)c1 | 1
23 | O=C(Nc1cccn(Cc2ccccc2Cl)c1=O)NC1CCCCC1 | 1
24 | CC1Cc2nc(SCC(=O)Nc3ccccc3F)n(C)c(=O)c2S1 (stereo not drawn) | 1.1
25 | OCCCN1c2ccccc2Nc2nnc(-c3ccccc3)cc21 | 9 (active)

Row | Structure (SMILES) | activation factor
26 | Cc1ccc2[nH]c(=O)c(CN3CCCCC3)c(-c3ccccc3)c2c1 | 1.1
27 | COc1cc2c(cc1NC(=O)CN1CCN(S(=O)(=O)c3ccc(F)cc3)CC1)oc1ccccc12 | 2 (active)
28 | CCOC(=O)C1(Cc2cccc(OC)c2)CCN(C(C)COC)CC1 (stereo not drawn) | 1
29 | CC1Cc2ccccc2N1C(=O)CSc1nnc(C2CC2)n1C (stereo not drawn) | 1
30 | COC(=O)c1cccc([N+](=O)[O-])c1CS(=O)(=O)c1ccc(C)cc1 | 0.8
31 | Cc1ccc(Oc2cc(NC(=O)CCCn3nc(C)c([N+](=O)[O-])c3C)cc([N+](=O)[O-])c2)cc1 | 0.9
32 | COC(=O)C1=NN(c2ccccc2)C2C(=O)N(c3ccccc3OC)C(=O)C12 (stereo not drawn) | 0.9
33 | CC(=O)N1CCN(S(=O)(=O)c2ccc(C)c([N+](=O)[O-])c2)C1C(C)C (stereo not drawn) | 1
34 | O=S(=O)(NCC1CCCO1)c1cnc(Cl)c(Cl)c1 (stereo not drawn) | 1
35 | CCOc1cc(N2CCOCC2)c(OCC)cc1NC(=O)C1=NN(c2cccc(C)c2)C(=O)CC1 | 0.9
36 | COc1ccc(/C=C/C(=O)NC(=S)NN2CCCCC2c2cccnc2)cc1 (stereo not drawn) | 0.7
37 | CCOc1cc(NC(=S)NCc2ccco2)c(OCC)cc1NC(=O)c1ccco1 | 1
38 | CSc1ccc(C(=O)C2CCCN(C(=O)c3ccc(C)nc3)C2)cc1 (stereo not drawn) | 1
39 | CCc1nnc(NC(=O)C2CC(=O)N(c3ccc4c(c3)OCCO4)C2)s1 (stereo not drawn) | 0.4
40 | Cc1ccc(-n2cnc3ncnc(-c4ccccc4)c32)cc1 | 1.1
41 | CCOC(=O)N1CCN(C(c2cccnc2)c2ccc3cccnc3c2O)CC1 (stereo not drawn) | 1.3
42 | Cc1cc2oc(=O)cc(CN3CCN(S(=O)(=O)c4cccs4)CC3)c2cc1C(C)C | 0.9
43 | CCN(CC)CCCSc1nc2ccccc2s1 | 1.1
44 | Cc1c(NC(=O)CCC2CCCCC2)cc(C(=O)N2CCOCC2)cc1[N+](=O)[O-] | 0.9
45 | CCOC(=O)c1c(NC(=O)Cn2nc(C(F)(F)F)cc2C)sc2c1CCC2 | 1
46 | Cc1ccc(Cl)c(NC(=O)CN(C)CC(=O)Nc2ccc(F)c(F)c2F)c1Cl | 1.3
47 | Fc1ccc(CNCc2ccc(Br)cc2)cc1 | 0.9
48 | CCn1cc(/C=C2/SC(=S)NC2=O)c(C)n1 | 1.1
49 | CC(C)C[C@H](NC(=O)Nc1cccc(C(F)(F)F)c1)C(=O)O | 4.4 (active)
50 | O=C1c2ccccc2NC(c2ccccc2O)N1NS(=O)(=O)c1ccccc1 (stereo not drawn) | 1

Row | Structure (SMILES) | activation factor
51 | CC1CCC(C(C)C)C(=O)/C1=C\c1ccc(NC(=O)CCC(=O)O)cc1 (stereo not drawn) | 0.9
52 | COc1ccc(C(CC(=O)c2ccccc2)S(=O)(=O)c2ccccc2)cc1 (stereo not drawn) | 1
53 | CC(=O)c1ccc(NC(=O)C(C)NCc2ccc(Cl)cc2)cc1 (stereo not drawn) | 0.9
54 | O=C(NN1C(=O)C2C3C=CC(O3)C2C1=O)c1ccncc1 (stereo not drawn) | 0.8
55 | CCCn1c(C(O)c2ccc(OCC)cc2)nc2ccccc21 (stereo not drawn) | 19.1 (active)
56 | Cc1cc(C)nc(-n2ncc3c2CC(c2ccc(C(C)C)cc2)CC3=O)n1 (stereo not drawn) | 0.8
57 | COC(=O)CNC(=O)C(CCSC)NC(C)=O (stereo not drawn) (Ac-[ξM]-Gly-OMe) | 1
58 | COc1ccc(C(=O)Nc2ccc(NC(=O)C(C)C)nc2)cc1 | 0.9
59 | CC(=O)NC1=NN(C(C)=O)C(C)(c2ccc(C)cc2)S1 (stereo not drawn) | 0.9
60 | Cc1ccccc1CCN(CC(=O)NC1CCCCC1)C(=O)c1csnn1 | 1
61 | Cc1c(Br)ccc(NC(=O)COc2ccccc2C(N)=O)c1C | 0.9
62 | COc1ccc(CCNC(=O)CSc2nc(-c3ccc(OC)c(OC)c3)ccc2C#N)cc1 | 2.1 (active)
63 | COc1ccc(/C=N/n2c(C)cc(C)cc2=O)cc1 | 1.2
64 | O=[N+]([O-])c1cc(S(=O)(=O)N2CCCC2)ccc1NN=C1CCCC1 | 0.9
65 | COc1ccccc1Nc1nc(N)nc(CN(C)C2CCCCC2)n1 | 0.9
66 | COc1ccc(-c2nc3cnccn3c2NC(C)(C)CC(C)(C)C)cc1O | 1.2
67 | CCCC1OC23CCCCC2C(C#N)(C#N)C1(C#N)C(=N)O3 (stereo not drawn) | 1.1
68 | Cc1cc2ccccn2c1C(=O)c1cccc(S(=O)(=O)N2CCOCC2)c1 | 1
69 | Cc1ccc(C(=O)Nc2sc(Cc3ccc4c(c3)OCO4)c(C)c2C(N)=O)cc1 | 0.9
70 | Cc1cccc(CC(=O)N2CCN=C2SCc2ccc([N+](=O)[O-])cc2)c1 | 0.8
71 | CCOC(=O)CN1CCC(c2ccccc2)CC1 | 1
72 | CC(=O)Nc1ccc(NC(=O)CSCc2cnn(-c3ccccc3)c2-n2cccc2)cc1 | 0.6
73 | O=C(COC(=O)c1cc([N+](=O)[O-])ccc1NCc1ccccc1)NC1CCCCC1 | 1
74 | CCOC(=O)COc1cc(O)c2c(=O)cc(-c3ccccc3)oc2c1 | 1.1
75 | COCCNC(=O)/C(C#N)=C/c1nc(N(C)C)n(-c2ccc(F)cc2)c1Cl | 1

Row | Structure (SMILES) | activation factor
76 | O=C(OCC(=O)c1c[nH]c2ccccc12)c1cccc(O)c1 | 1.2
77 | NC(=O)COC(=O)c1cc(S(=O)(=O)N2CCN(c3ccccc3)CC2)ccc1Cl | 1.1
78 | N=c1c2c(-c3ccccc3)c(-c3ccccc3)n(Cc3ccccc3)c2ncn1CCCO | 1.4
79 | COc1ccc(NC(=O)CN2CCN(S(=O)(=O)c3ccc(F)cc3)CC2)cc1Cl | 0.9
80 | O=C(CNC(=O)c1cc(=O)[nH]c2ccccc12)Nc1ccc(F)c(F)c1 | 0.9
81 | Cc1ccc(OCCCC(=O)NC(C)c2ccccc2)c(C)c1 (stereo not drawn) | 1
82 | Cc1ccccc1OCC(=O)Nc1nc(C)c(C(=O)N(C)C)s1 | 1
83 | O=C(Nc1nnc(C2CC2)s1)C1=NN(C2CCS(=O)(=O)C2)C(=O)CC1 (stereo not drawn) | 1
84 | CC(Sc1nc(-c2ccccc2)cc(C(F)(F)F)n1)C(=O)Nc1ccc2c(c1)OCO2 (stereo not drawn) | 0.9
85 | COc1cccc(NC(=S)C(C#N)=C2N(C)c3ccccc3N2C)c1 | 1.1
86 | CC(NC(=S)Nc1ccc(OC(F)F)cc1)c1ccc(F)cc1 (stereo not drawn) | 0.8
87 | CS(=O)(=O)n1nc(-c2ccco2)nc1N | 1.2
88 | CCS(=O)(=O)N1Cc2ccccc2CC1C(=O)Nc1nc2ccc(F)cc2s1 (stereo not drawn) | 1
89 | Cc1ccc(NC(=O)NC2CCCCC2)cc1S(=O)(=O)N1CCOCC1 | 1.2
90 | COc1ccccc1NC(=O)CN1CCN(S(=O)(=O)c2ccc(Br)cc2)CC1 | 1
91 | Cc1ccc(S(=O)(=O)C2C(=O)NC3(C)CC2c2ccccc2O3)cc1 (stereo not drawn) | 0.9
92 | CCn1c(C(C)C)n[nH]c1=S | 0.9
93 | Cc1nn(Cc2ccc(F)cc2)c(C)c1NC(=O)c1cccnc1Cl | 1.1
94 | COCCNc1cc(NCCOC)c([N+](=O)[O-])cc1[N+](=O)[O-] | 1.3
95 | CCCn1c(C(O)c2cc(OC)ccc2OC)nc2ccccc21 (stereo not drawn) | 73.3 (active)
96 | Cc1[nH]nc(SCC(=O)NCC(C)C)c1[N+](=O)[O-] | 1.2
97 | CC(C)CC(CO)N1CCN(C(=O)c2ccc(Cl)cc2Cl)CCC1=O (stereo not drawn) | 1.2
98 | Cc1cccc(CSc2nnc(C)c(=O)n2N)c1 | 1.1
